According to PubChem BioAssay (NCI):
This is part of a sample that, as a whole, favours compounds with a hit. Of some 83,000 tested, about 20% had one in any assay.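 Step 1: grow cells in 96-well plates. Step 2: add test compound at a single concentration. Step 3: incubate 48 h. Step 4: record percent growth.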 Calls of active or inactive are those of the source. How the source made its calls: active means growth percent below 10; inactive means the rest.

Each molecule was assayed on 786-0 renal (assay: NCI-60 one-dose screen, 48 h (100 = growth as untreated, 0 = no growth, -100 = all killed)). Settings: 10 µM unless noted.

Structure (SMILES) | growth
CC/C(=C(\c1ccc(Cl)cc1)c1ccc(OCCN2CCCCC2)cc1)c1ccc(O)cc1 | -54.9% (active)
CCOC(=O)c1[nH]cc2c1CCc1sc(Nc3ccccn3)nc1-2 | 98.7% (inactive)
COc1cc(-c2ccc(-c3ccc(C(=N)N)cc3)s2)cc(OC)c1OC | 69.4% (inactive)
CN(C)c1ccc([C@@H](C(=O)Nc2cccc([N+](=O)[O-])c2)N(C(=O)c2cc3ccccc3[nH]2)c2cccc([N+](=O)[O-])c2)cc1 | 95.5% (inactive)
Cc1cccc(NC(=O)N/C(N)=N/c2nc3ccccc3s2)c1 | 38.6% (inactive)
CN(C)c1ccc(/C=N\NC(=O)c2ccc3nc(-c4ccc(Cl)cc4)[nH]c3c2)cc1 | 12.2% (inactive)
C=C1SC(=Nc2ccccc2Cl)N(C(=O)c2sc3ccccc3c2Cl)C1(C)C | 77.8% (inactive)
CC[C@@H](C(=O)[C@@H](C)[C@@H](O)[C@H](C)[C@@H]1O[C@@H]([C@@H](CC)C(=O)ONC(=O)c2ccccc2O)CC[C@@H]1C)C1O[C@]2(C=CC(=O)[C@]3(CC[C@@](C)([C@H]4CC[C@](O)(CC)[C@H](C)O4)O3)O2)[C@H](C)C[C@@H]1C (stereo not given in full) | 61.7% (inactive)
Cc1ccc(NC(=O)c2cc3ccccc3cc2O)c(C)c1 | 84.7% (inactive)
CCN(CC)CCOc1ccc2c(-c3ccccc3)c(-c3ccc(OC)cc3)c(=O)oc2c1 | 65.9% (inactive)
CCOC(=O)C1=C(CC(O)c2ccc(OC)cc2OC)NC(=O)NC1c1ccccc1 (stereo not given) | 102% (inactive)
COc1nc(/C=C\Nc2ccc3c(c2)OCCOCCOCCOCCO3)nc(OC)n1 | 97.7% (inactive)
Cc1c(O)cc(-c2cnc(N/N=C/c3ccccc3)s2)c(O)c1C | 117% (inactive)
CCCCO[C@@H]1C=C2[C@H]3CC(C)(C)C(=O)C[C@]3(C(=O)O[C@@H]3O[C@H](CO[C@@H]4O[C@H](CO)[C@@H](OC5OC(C)C(O)C(O)C5O)[C@H](O)[C@H]4O)[C@@H](O)[C@H](O)[C@H]3O)CC[C@@]2(C)[C@]2(C)CC[C@H]3C(C)(C)C(=O)CC[C@]3(C)[C@@H]12 (stereo not given in full) | 29.5% (inactive)
O=CN1N=C(c2cccc(Nc3ccnc4cc(Cl)ccc34)c2)CC1c1ccc(Cl)cc1 (stereo not given) | 28.8% (inactive)
CCCCCCCCn1ccc2cc(NC(=O)CN3CCN(c4cc(C)nc(Cl)n4)CC3)ccc21 | 94.6% (inactive)
O=C1Nc2ccccc2/C1=N/N1C(=O)CN(CCCl)C1=O | 101% (inactive)
CCOc1ccc(/C=C/C(=O)c2cccc(OCCCOc3cccc(C(=O)/C=C/c4ccc(OCC)cc4)c3)c2)cc1 | 100% (inactive)
C=C1C(=O)O[C@H]2[C@H]1CC/C(COC(=O)NCc1ccc(Cn3c(=O)sn(-c4ccc(I)cc4)c3=O)cc1)=C\CC[C@@]1(C)O[C@@H]21 | 75.2% (inactive)
O=C1/C(=C/c2c[nH]c(=O)[nH]c2=O)SC(=S)N1Cc1ccccc1 | 100% (inactive)

Structure (SMILES) | growth
Nc1nc(N(Cc2ccccc2)c2ccccc2)c2cn[nH]c2n1 | 72.3% (inactive)
CC(C)NS(=O)(=O)/N=C1\NC(=O)NC1=C(Cl)Cl | 110% (inactive)
COc1cc2c(cc1OCCCN1CCN(C(=S)SCCC(C#N)(c3ccccc3)c3ccccc3)CC1)N=C[C@@H]1CCCN1C2=O | -94.9% (active)
O=c1cc(CP(=O)(O)O)c2cc(O)c(-c3ccccc3)cc2o1 | 104% (inactive)
O=S(=O)(Nc1ccc2ccccc2c1)c1ccc(-c2cnc(C3CC3)o2)cc1 | 42.7% (inactive)
N=C(N)c1ccc(OCCSCCOc2ccc(C(=N)N)cc2)cc1 | 80.2% (inactive)
Fc1ccc(/C=C/[C@@H]2C[C@@H](F)CCO2)cc1 | 94.4% (inactive)
COC(=O)[C@@]12CC=C(C)[C@]3(C[C@H](c4ccoc4)OC3=O)[C@H]1C=C[C@@H](O)[C@@]2(O)C(=O)OC | 97.4% (inactive)
O=c1oc2c(cc1-c1ccccc1)c(=O)[nH]c1ccccc12 | 85.9% (inactive)
COc1ccc(C/C(C)=C(\c2ccc(O)cc2)c2ccc(OCCN3CCCCC3)cc2)cc1 | 76.8% (inactive)
CNC(=O)c1cc(Oc2ccc3c(c2)sc2nc(-c4ccc(NC(=O)[C@@H](NC(=O)OC)C(C)C)cc4)cn23)ccn1 | 87.4% (inactive)
Nc1[nH]nc2nc(-c3ccccc3)n3c4ccccc4nc3c12 | 106% (inactive)
N#Cc1ccccc1-c1ccc(CN2C(=O)S/C(=C\c3ccc(Br)cc3)C2=O)cc1 | 99.3% (inactive)
C=C1CC[C@@H]2C(C)(C)[C@H](O)CC[C@@]2(C)[C@@H]1COc1ccc2ccc(=O)oc2c1 | 93% (inactive)
COc1cc2ncnc(Nc3ccc(S(=O)(=O)Nc4nccs4)cc3)c2cc1OCCCN1CCCC1 | 105% (inactive)
Cc1cc(O)c(=O)cc2c1C[C@H]1CC(C)(C)/C=C/C[C@]3(C)Oc4cc(=O)c(O)cc(C)c4C[C@H]3C[C@H](O)[C@@]1(C)O2 | -1.45% (active)
COc1ccc2[nH]cc(-c3nonc3-c3c[nH]c4ccc(Br)cc34)c2c1 | 61.4% (inactive)
COc1cc2c(c(OC)c1OC)C(=O)CC(c1cccc(C(=O)Nc3ccccc3Br)c1)O2 (stereo not given) | 88% (inactive)
NS(=O)(=O)c1ccc(C(=O)N=Nc2c(O)[nH]c3ccc(Cl)cc23)cc1 | 102% (inactive)
CCCN(CCSSCCNc1nc(N(C)O)nc(N(C)O)n1)c1nc(N(C)O)nc(N(C)O)n1 | 70% (inactive)
